Each structure is given as a SMILES string. Among all 75,000 compounds or so, about 5,700 (7.6%) were called active. Entries that show only a call come without a potency. Another 7% or so got no clear call; they are omitted. For the sample, actives were picked, then their nearest neighbours and some compounds at random. Values without a mark were called inactive. The call rests on the fitted dose curve; in most records, active means well fitted inhibition curve with a large enough effect; inconclusive means small, poorly fitted or top-dose-only effect; inactive means no such curve, though single readings can be large or run the other way.
Potency means the concentration at half of the fitted maximal effect.

For this assay, the target named is 3-hydroxyacyl-CoA dehydrogenase type-2 (Homo sapiens) (UniProt Q99714). The assay can be described thus: qHTS Assay for Inhibitors of HSD17B4, hydroxysteroid (17-beta) dehydrogenase 4.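 Further: the protocol describes HADH2 (HSD17B10) and not the HSD17B4 of the title; nearly all actives have a fitted effect of over 70% in size.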 Particulars: recombinant HSD17B10, NADH fluorescence kinetic; series mostly up to 57.1 µM. The method, boiled down:
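Enzyme plus compound, 15 min room temperature; substrate mix added (NAD+ 1 mM, beta-hydroxybutyryl-CoA 90 uM final); plates read kinetically for NADH fluorescence. HADH2 was His-tagged, E. coli-derived, 20 nM.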
On the technique in general: Quantitative high-throughput screening tests each substance at several concentrations.
Turning to `O=C(COC(=O)C12CC3CC(CC(C3)C1)C2)NCc1ccco1`, the Potency result is “inactive”. With `Cc1cc(C(=O)O)ccc1[N+](=O)[O-]`, the Potency result was “inactive”. On the same count and under the same terms, with `O=C(c1cccc(C(=O)N2CCc3ccccc32)n1)N1CCc2ccccc21` the entry was “inactive”. Take `COc1ccc2[nH]cc(CCNc3ncnc4ccc(-c5ccccc5CN(C)C)cc34)c2c1`: the Potency result was “inactive”. Same read-out and setting: with `CCN(Cc1cc2cc(C)ccc2[nH]c1=O)S(=O)(=O)c1ccccc1` the entry was “inactive”; with `Cc1oc2nc(SCC(=O)NCc3cccnc3)nc(N)c2c1C`, “inactive”; with `Cc1cccc(OCc2nnc(SCc3nc4cc(C(F)(F)F)ccc4c(=O)[nH]3)o2)c1`, 31.6 µM (active).

As to `C/C(CCN1CCCCc2nc(C)c(C)cc21)=N\O[C@@H](C)c1cn([C@@H]2COC[C@@H]2O)nn1`, the activity change, negative = inhibition was 0.914% [at 11.4 µM]. For the compound `CN(C)c1cc2c(Nc3ccc4c(cnn4Cc4ccccc4)c3)ncnc2cn1`, the Potency entry was “inactive”. The same measure, in the same setting: the result for `C=CCN1C(=O)C(O)(CC(=O)c2ccc(Cl)cc2)c2ccccc21` (stereo unspecified) reads “inactive”; that for `FC(F)(F)c1ccc(CN2C[C@@H]3C(c4ccccc4)C4(c5ccccc5)CC3(C4)[C@H]2c2ccccc2)cc1` (stereo partly specified), “inactive”. On the same count and under the same terms, with `O=C(O)CCCCC(=O)O` the entry was “inactive”. On to `Cc1nnc(NC(=O)CCC(=O)N2CCC(C)CC2)s1`, for which the Potency result is “inactive”. Same read-out and setting: the result for `COc1ccc(-c2noc(COc3ccc(Cl)c(C)c3)n2)cc1` reads “inactive”; that for `CC(=O)OCC(=O)[C@@]1(O)CCC2C3CCC4=CC(=O)CC[C@]4(C)C3C(=O)C[C@]21C` (stereo partly specified), “inactive”. The same measure, in the same setting: with `CCN(CC)c1ccc2oc(=O)c(C)nc2c1` the entry was “inactive”; with `CO/N=C(\C(=O)N[C@@H]1C(=O)N2C(C(=O)O)=C(COC(C)=O)CS[C@H]12)c1csc(N)n1` (stereo in doubt), “inactive”; with `COC(=O)C1=CN(C)C=C(C(=O)OC)C1c1ccc(Cl)cc1Cl`, 31.6 µM (active).

Take `CCOc1ccccc1NC(=O)c1cc(S(=O)(=O)N2CCC3(CC2)OCCO3)ccc1F`: the Potency result is “inactive”. The same measure, in the same setting: the result for `CC(C)(C)n1nnnc1C(c1cccs1)N(Cc1cccnc1)CC1CCCO1` (stereo unspecified) reads “inactive”; that for `O=C(O)CCC(=O)N(Cc1ccco1)c1nc(-c2ccccc2)cs1`, “inactive”. `CCOC(=O)C1C(=O)C=C(c2ccc(OC)cc2)CC1c1ccco1` (stereo unspecified): the Potency was 20 µM (active). `O=c1cc(CO)oc(CN2CCC(Cc3ccccc3)CC2)c1O`: the Potency entry was “inactive”. As to `Cc1ccc(NC(=O)CS(=O)CC(=O)N(c2ccccc2)C(C)C(=O)NC2CCCC2)cc1` (stereo unspecified), the Potency result is “inactive”. Regarding `COCCn1c(=O)c(CCc2ccccc2)nc2cnc(N3CCNCC3)nc21`, the Potency was 31.6 µM (active). Still for that read-out and setting: the result for `CCOC(=O)c1ccc2[nH]c(C)c(CN3CCN(C)CC3)c(=O)c2c1` reads “inactive”; that for `Cc1ccc(OCc2nc(C#N)c(N3CCCC3)o2)cc1`, “inactive”; that for `CCC(CCC(C)C1CCC2C3CC=C4CC(O)CC[C@@]4(C)C3CC[C@@]12C)C(C)C` (stereo partly specified), “inactive”. Same read-out and setting: the result for `CCOC(=O)N1CCC(NC(=O)Cc2cn(C)c3ccccc23)CC1` reads “inactive”; that for `COCCn1c(=O)c(-c2ccccc2)nc2cnc(N3CCOCC3)nc21`, 20 µM (active); that for `CCOc1cccc(=O)c2c(C)n(CC3CCCO3)c(C)c12` (stereo unspecified), “inactive”. Turning to `CC(=O)Nc1ccc(S(=O)(=O)NCCc2ccccc2)cc1`, the Potency entry was “inactive”.

For the compound `CCOC(=O)c1cccc(NC(=O)CN(c2ccc(C)cc2)S(=O)(=O)c2c(C)noc2C)c1`, the Potency entry was “inactive”. Same read-out and setting: with `Cc1ccc(-n2ncc3c2ncn2nc(-c4ccco4)nc32)c(C)c1` the figure was 25.1 µM (active); with `O=Cc1c(Cl)cccc1Cl`, “inactive”. Regarding `O=C(CSc1nnc(-c2ccc(NS(=O)(=O)c3ccccc3)cc2)o1)NCC1CCCO1` (stereo unspecified), the Potency result was “inactive”.

Regarding `CCCCn1c(CCCNC(=O)CC)nc2ccccc21`, the Potency entry is “inactive”. Same read-out and setting: the result for `COc1ccc(-c2cc(C(F)(F)F)n3nc(C(=O)N4CCOCC4)c(Cl)c3n2)cc1` reads “inactive”; that for `C=CCSc1nc2c(c(=O)[nH]1)C(C(C)C)C(C#N)=C(N)O2` (stereo unspecified), “inactive”; that for `CCOc1ccc(C2C(C(=O)NC)=C(C)Nc3nc4ccccc4n32)cc1OC` (stereo unspecified), “inactive”. The same measure, in the same setting: with `Oc1ccc(O)c2c(O)cccc12` the figure was 12.6 µM (active); with `OC(COc1cccc(OCC(O)CN2CCCC2)c1)CN1CCCC1` (stereo unspecified), “inactive”; with `CC(=O)Oc1ccccc1C(=O)Nc1ncc([N+](=O)[O-])s1`, “inactive”. Same read-out and setting: with `O=C(c1cnccn1)N1CCC[C@@]2(CCN(Cc3ccncc3)C2)C1` the entry was “inactive”. Turning to `Cc1cc(Nc2ccc(Br)cc2F)n2ncnc2n1`, the Potency result was “inactive”. The same measure, in the same setting: the result for `CCOc1ccccc1NC(=O)C1CCC(CNc2c(N3CCOCC3)c(=O)c2=O)CC1` (stereo unspecified) reads “inactive”; that for `O=C(c1cc(C(F)(F)F)cc(C(F)(F)F)c1)N1CCC2(CC1)CN(c1ccncc1)C2`, “inactive”.

For the compound `O=C(Nc1ccc(Cl)cc1)c1ccsn1`, the Potency result was “inactive”.

Regarding `c1ccc(-c2oc3ncnc(N4CCOCC4)c3c2-c2ccccc2)cc1`, the Potency was 10 µM (active). Still for that read-out and setting: with `CNC(=O)c1c(NC(=O)c2ccc(S(=O)(=O)N3CCOCC3)cc2)sc2c1CCC2` the entry was “inactive”; with `CCCCCNC(=O)Cc1ccc(OC)cc1`, “inactive”. With `C/C(O)=C\c1nc(=O)c2c(C)cc(C)nc2n1-c1ccccc1`, the Potency result was “inactive”. On to `COc1ccc(-c2nc(CS(=O)CC(=O)NCc3ccccn3)c(C)o2)cc1` (stereo unspecified), for which the Potency entry was “inactive”. On to `CCOC(=O)Cn1c(CN(Cc2ccccc2)Cc2ccccc2)nc2c1c(=O)[nH]c(=O)n2C`, for which the Potency result was “inactive”. For the compound `COc1ccc(CN(C(=O)c2cccs2)c2nccs2)cc1OC`, the Potency entry is “inactive”. Turning to `COc1ccc2nc(NC(=O)c3ccc(Br)s3)sc2c1`, the Potency was 31.6 µM (active).

Take `O=c1c(-c2cccs2)nc2cnc(Oc3ccccc3)nc2n1-c1ccccc1`: the Potency is 25.1 µM (active). For the compound `CC1CCCC(N2CCN(C(=O)c3ccc(F)cc3)CC2)C1` (stereo unspecified), the Potency result is “inactive”. Consider `CC(C)=CCC/C(C)=C/CO/N=C1/C[C@@H](O)[C@@H](O)[C@@H]2[C@@H]3C(=O)N(C(C)(C)C)C(=O)[C@H]3CC[C@H]12`, for which the activity change, negative = inhibition was 0.507% [at 11.4 µM]. In the case of `Cc1ccc(Nc2cc(=O)n(C3CCCCC3)c(=O)[nH]2)cc1C`, the Potency entry is “inactive”. Turning to `CN(C)CCCn1c2ccccc2c2cnccc21`, the activity change, negative = inhibition is 7.17% [at 11.4 µM].

On to `CN1CCc2[nH]nc(-c3n[nH]c4c3CN(C)CC4)c2C1`, for which the activity change, negative = inhibition was 4.35% [at 11.4 µM]. Take `c1ccc2sc(SCCSc3nc4ccccc4s3)nc2c1`: the activity change, negative = inhibition was 2.8% [at 11.4 µM]. As to `CCCCCCCCCc1ccc(OCCOCCOCCOCCOCCOCCOCCOCCOCCO)cc1`, the Potency result is “inactive”. `CN1CCCc2cc(C#N)c(=O)[nH]c21`: the Potency was 15.8 µM (active). For `O=C(NCc1ccccc1)[C@H]1C[C@@H]1[C@H](NP(=O)(c1ccccc1)c1ccccc1)c1ccccc1`, the Potency result is “inactive”. Regarding `CCS(=O)(=O)N(C)[C@@H]1c2cc(C#N)ccc2OC(C)(C)[C@H]1O`, the Potency result was “inactive”.

For the compound `O=C(NCc1ccco1)c1nc2ncccn2n1`, the Potency entry is “inactive”.

Consider `COC1[C@H](OC(N)=O)C(O)[C@H](Oc2ccc3c(O)c(NC(=O)c4ccc(O)c(CC=C(C)C)c4)c(=O)oc3c2C)OC1(C)C` (stereo partly specified), for which the Potency entry is “inactive”. Still for that read-out and setting: with `O=C(O)c1ccc(-n2cccc2)cc1O` the figure was 31.6 µM (active); with `O=C(c1csnn1)N1CCC2(CCN(Cc3nccs3)CC2)CC1`, “inactive”.

The values above are taken from PubChem BioAssay AID893 (National Center for Advancing Translational Sciences (NCATS), 2007).
